Reference: PubChem BioAssay (EPA / NIEHS)
The source made the active and inactive calls. The calls were made as follows: active = hit-call score of the fitted dose curve at least 0.9, where 1 is the maximum; inactive = score below 0.9.

molecular target: Bile acid receptor (Homo sapiens) (UniProt Q96RI1); test: ATG_IR1_CIS: Attagene CIS-FACTORIAL HepG2 Assay for human Nuclear Receptor Subfamily 1 Group H Member 4 (NR1H4), IR1 submotif (AID 2282946); conditions: IR1 reporter transcription, actives raise or lower the signal
Sequence (Q96RI1 whole entry, looked up): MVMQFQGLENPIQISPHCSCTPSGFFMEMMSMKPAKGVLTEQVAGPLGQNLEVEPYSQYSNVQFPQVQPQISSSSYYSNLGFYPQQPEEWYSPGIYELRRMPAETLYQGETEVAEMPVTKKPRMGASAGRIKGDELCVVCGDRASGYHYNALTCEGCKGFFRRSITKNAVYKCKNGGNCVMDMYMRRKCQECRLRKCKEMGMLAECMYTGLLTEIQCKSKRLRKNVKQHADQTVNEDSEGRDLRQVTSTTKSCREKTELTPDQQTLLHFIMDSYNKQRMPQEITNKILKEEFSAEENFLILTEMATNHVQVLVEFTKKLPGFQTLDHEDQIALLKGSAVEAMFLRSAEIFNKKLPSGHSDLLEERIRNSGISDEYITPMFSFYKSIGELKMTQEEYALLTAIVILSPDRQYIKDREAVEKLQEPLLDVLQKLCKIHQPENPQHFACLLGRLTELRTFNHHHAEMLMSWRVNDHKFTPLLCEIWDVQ
Method: ATG_CIS is a cell-based, multiplexed-readout assay that uses HepG2, a human liver cell line, with measurements taken at 24 hours after chemical dosing in a 24-well plate.ATG_IR1_CIS is one of 52 assay component(s) measured or calculated from the ATG_CIS assay. It is designed to make measurements of mRNA induction, a form of inducible reporter, as detected with fluorescence intensity signals by Reverse transcription polymerase chain reaction (RT-PCR) and Capillary electrophoresis technology.Data from the assay component ATG_IR1_CIS was analyzed into 1 assay endpoint. This assay endpoint, ATG_IR1_CIS, was analyzed with bidirectional fitting relative to DMSO as the negative control and baseline of activity. Using a type of inducible reporter, measures of mRNA for gain or loss-of-signal activity can be used to understand the reporter gene at the transcription factor-level as they relate to the gene NR1H4. Furthermore, this assay endpoint can be referred to as a primary readout, because this assay has produced multiple assay endpoints where this one serves a reporter gene function. To generalize the intended target to other relatable targets, this assay endpoint is annotated to the nuclear receptor intended target family, where the subfamily is non-steroidal.
Human liver HepG2 cells are transiently transfected with multiple reporter transcription units (MRTUs) in 6-well plates using FuGene 6 reagent (Roche; 3 ml FuGene/1 mg DNA). The MRTU constructs are regulated by a cis-regulating element (promoter). […] A major difference between the CIS and TRANS system is that in CIS activities of endogenous TFs are measured, whereas the TRANS assay evaluates changes in activities of exogenous, chimeric NR-Gal4 proteins. […] At the end of 24 hour incubation, total RNA was isolated using TriZol reagent (Invitrogen). The isolated RNA is then reverse-transcribed using oligo(dT) primer and Mo-MLV reverse transcriptase (Invitrogen) with DNAse I (Ambion) treatment for 30 min. The one-tenth of the produced cDNA was amplified by PCR using Taq DNA polymerase (Invitrogen) and two reporter sequence-specific primers. The PCR products were fluorescently labeled by primer extension with 6-arboxyfluorescein (6-FAM) 5'-labeled reporter sequence-specific primer (2 min at 95 C, 20 s at 68 C and 10 min at 72 C) and these products were digested with 5U of HpaI (New England Biolabs) for 2h at 37 C. The fragments were purified using Qiaquick PCR columns (Qiagen), analyzed on an ABI 3130xL genetic analyzer (Applied Biosystems) with peak positions identified by using a set of X-rhodamine (ROX)-labeled MapMarker1000 molecular weight standards (BioVentures). The raw capillary electrophoresis data was processed using Attagraph software (Attagene).

outcome, inactive:
COc1cc(CCC(C)=O)ccc1O
O=C1c2ccccc2C(=O)c2c(O)ccc(O)c21
CC1(C)COCN1
CC(C=O)Cc1ccc(C(C)(C)C)cc1 (stereo not given)
OCCc1ccccc1
CC1=C(Br)C(=O)C(Br)=C/C1=C(/c1ccccc1S(=O)(=O)O)c1cc(Br)c(O)c(Br)c1C
Oc1c(Cl)cc(Cl)c(Cl)c1Cc1c(O)c(Cl)cc(Cl)c1Cl
CCCCCCCCCCCCCCCC(=O)OC/C=C(C)/C=C/C=C(C)/C=C/C1=C(C)CCCC1(C)C
Cc1cc(C)nc(NS(=O)(=O)c2ccc(N)cc2)n1
CC(C)=CCCC(C)CCOC=O (stereo not given)
CCCCCCOC(=O)C(C)C
CCCCCC(=O)CC
NCc1ccco1
O=CCc1ccccc1
OCc1ccc(Cl)cc1Cl
CC(=O)O[C@@H]1C[C@@H]2CC[C@@]1(C)C2(C)C
CCOC(=O)COC(=O)c1cc(Oc2ccc(C(F)(F)F)cc2Cl)ccc1[N+](=O)[O-]
CCOC(=O)CN
CCc1ccc(O)c(OC)c1
COCCc1ccc(OCC(O)CNC(C)C)cc1 (stereo not given)
CCOc1ccccc1O
CCOC(=O)c1ccc(N)cc1
CC[N+](C)(CC)CC
CCc1ncc(C)[nH]1
C1=CC2C3C=CC(C3)C2C1 (stereo not given)
c1ccc2cc(Nc3ccc(Nc4ccc5ccccc5c4)cc3)ccc2c1
COC(=O)Nc1ccc(Cl)c(Cl)c1
CCCC(O)C(O)CO (stereo not given)
CC(=O)C(C)O (stereo not given)
CC1C2CC(CC2C2CCCC(O)C2)C1(C)C (stereo not given)
CC(C)(C)CC(C)(C)c1ccc(OCCOCC[N+](C)(C)Cc2ccccc2)cc1
COc1cc(Cl)c(OC)cc1N
ClC(c1ccccc1)(c1ccccc1)c1ccccc1
COc1cc(C(C)C)ccc1C
c1ccc(Oc2ccccc2)cc1

AC50, active:
CCOC(=O)C(C#N)=C(c1ccccc1)c1ccccc1 100 µM
CSc1c(Cl)c(Cl)c(Cl)c(Cl)c1Cl 5.76 µM
CCCCCCCCSCCO 151 µM
CCC(Cl)C(Cl)C(Cl)CC(Cl)C(Cl)C(C)Cl (stereo not given) 10.5 µM
C=CC(=O)OCCC#N 58.1 µM
